# Results from ChEMBL document CHEMBL4513135, “CO-ADD screening of IQOG CSIS (Spain) compounds”.
# Several values for one entry are separate records, joined by “and”; a condition that tells them apart may be missing. Identical values can stand only once. Entries with a potency or affinity are not part of this list.
# Tests used:
# [1] = system: Klebsiella pneumoniae; details: Concentration 32 ug.mL-1, ASSAY_TEST Inhibition of Bacterial Growth, detection method Absorption (OD600), MEDIA CAMHB, plate type 384well, NBS, CORNING #3640, time 18 hr
# [2] = system: Candida albicans; details: 32 ug/mL
# [3] = system: Cryptococcus neoformans; details: Concentration 32 ug.mL-1; ASSAY_TEST Inhibition of Fungal Growth; detection method Resazurin; Absorption (OD600-OD570); plate type 384well; NBS; CORNING #3640
SMILES,Inhibition [1],Inhibition [2],Inhibition [3],Inhibition ([1]; 32 ug/mL)
Cl.Nc1c2c(nc3c1C(c1ccccc1)c1c(ccc4ccccc14)O3)CCCC2 (centres undefined),8.19%,1.33%,-0.7%,–
Nc1nc(N)c(C=O)c(-c2ccccc2)c1C=O,-1.67%,9.69%,-7.8%,–
CC(=O)Oc1ccc(C=C2N=C(C)OC2=O)cc1,7.96%,-1%,-2.97%,–
CC(=O)Nc1nn(C)c2nc3nc4c(c(N)c3cc12)CCCC4,–,–,–,12.62% and 9.74%
CCOC(=O)C1=C(C)Oc2nc3c(c(N)c2C1c1ccc(O)c(OC)c1)CCC3 (centres undefined),2.99%,0.9%,-66.64%,–
COc1ccc2c(c1)cc(/C=C/[N+](=O)[O-])n2C,9.01%,2.82%,4.17%,–
C#CCNc1nc(NCCCCC2CCN(Cc3ccccc3)CC2)c(C#N)cc1C#N,-10.59%,4.43%,-10.91%,–
COc1ccc(-c2c(C#N)c(=O)oc3c2ccc2ccccc23)cc1,–,2.65% and 6.62%,–,4.75% and -0.52%
N#CC1(Br)C(=NBr)Oc2ccc3ccccc3c2C1c1ccccc1 (centres undefined),-3%,3.44%,-1.83%,–
O=C1NC(=S)N/C1=C\c1c[nH]c2ccccc12,4.51%,-0.31%,-1.8%,–
COc1ccc2c(c1)cc(C(=O)O)n2C,11.78%,31.1%,-23.41%,–
C#CCN(C)c1nc(NC2CCN(Cc3ccccc3)CC2)c(C#N)c(-c2ccccc2)c1C#N,-4.36%,3.34%,-29.11%,–
COc1ccc(C=C2N=C(SC)N(C)C2=O)cc1,-13.67%,0.01%,-7.91%,–
CN(C)c1nc(N)c(C#N)cc1C#N.Cl,–,3.18% and 2.67%,–,-3.22% and 8.57%
Cl.ClCCCCN1CCCCC1,-0.73%,-0.33%,-8.6%,–
CCOC(=O)c1cc2ccccc2[nH]1,16.5%,2.42%,-5.94%,–
N#Cc1cc(C#N)c(NCc2ccccc2)nc1N,-14.3%,1.7%,5.02%,–
Cl.Cl.Cn1c(CNc2ccccc2)cc2cc(OCCCC3CCN(Cc4ccccc4)CC3)ccc21,5.5%,1.7%,-74.16%,–
N#CC1=C(N)Oc2ccc3ccccc3c2C1c1ccc(O)cc1 (centres undefined),11.07%,2.93%,-36.73%,–
CCOC(=O)C1=C(C)OC(N)=C(C#N)C1c1cccs1 (centres undefined),7.75%,0.39%,-27.56%,–
Cc1cnc(NC(=O)OC(C)(C)C)c(Br)c1,17.7%,-0.1%,-60.78%,–
C#CCn1c(N)c(C#N)c2cc(O)ccc21,10.3%,1.41%,-78.39%,–
COc1ccccc1C1c2ccc3ccccc3c2Oc2nc3c(c(N)c21)CCCC3 (centres undefined),8.8%,0.31%,-4.38%,–
CCOC(=O)/C(C#N)=C\c1ccc(C)cc1,18.72%,1.42%,-4.89%,–
CC(C)(C)OC(=O)N[C@H]1CC[C@H](O)CC1,7.91%,0.02%,-36.58%,–

SMILES,Inhibition [1],Inhibition [2],Inhibition [3],Inhibition ([1]; 32 ug/mL)
NC(=O)N/N=C/c1c[nH]c2ccccc12,23.24%,0.31%,-3.05%,–
N#Cc1c(-c2ccccc2)c2ccc3ccccc3c2oc1=O,8.94%,3.25%,-60.47%,–
COC(=O)C(=Cc1ccccc1)NC(=O)c1ccccc1,12.18%,0.5%,-5.65%,–
CCOC(=O)c1c(C)nc2nc3c(c(N)c2c1-c1ccc(OC)cc1)CCCCCC3,2.79%,-1.03%,-97%,–
C#CCNc1nc(NCCC2CCN(Cc3ccccc3)CC2)c(C#N)cc1C#N,-4.95%,3.57%,-89.93%,–
C#CCN(C)c1nc(N)c(C#N)cc1C#N,–,–,–,17.2% and 7.82%
CCOC(=O)C1=C(C)Nc2nc3c(c(N)c2C1c1ccc([N+](=O)[O-])cc1)CCCC3.Cl (centres undefined),18.29%,1.72%,-58.17%,–
COc1cccc(C2c3c(ccc4ccccc34)OC(=N)C2(Br)C#N)c1 (centres undefined),–,–,–,14.84% and 5.04%
C#CCN(C)c1nc(OC)c(C#N)cc1C#N,1.2%,2.65%,-43.21%,–
CCOC(=O)C1=C(C)Oc2nc3c(c(N)c2C1c1nccn1C)CCCCC3 (centres undefined),6.14%,3.82%,-4.74%,–
CC1=C(C(=O)O[C@@H]2C[C@@]3(C)CC[C@H]2C3(C)C)C(c2ccccc2)C(C#N)=C(N)O1 (some centres undefined),-1.66%,15.2%,-2.45%,–
C#CCNc1nc(N)c(C#N)c(-c2ccccc2)c1C#N,-20.09%,2.85%,-2.34%,–
N#Cc1cc2c(N)c3c(nc2nc1Cl)CCCC3,24.47%,2.63%,-42.44%,–
CC(C)NNC(=O)Cc1c[nH]c2ccccc12,18.29%,-0.05%,-1.92%,–
C=C1CNc2c(C#N)c(-c3ccccc3)c(C#N)c(=N)n21,0.65%,3.22%,-41.17%,–
c1ccc(COc2ccc3[nH]ccc3c2)cc1,11.46%,-1.1%,-1.93%,–
CC(C)(C)OC(=O)Nc1ccccn1,24.53%,0.46%,-68.78%,–
COc1ccc2cc(C=O)c(Cl)nc2c1,1.14%,6.08%,26.83%,–
C/C(=N\NC(=O)c1cc2ccccc2n1Cc1ccccc1)C1CC1,4.04%,0.9%,-0.08%,–
C/C(Cc1ccccc1)=N/NC(=O)c1c[nH]c2ccc(O)cc12,5.8%,0.37%,4.37%,–
N#CC1(Br)C(=NBr)Oc2c(ccc3ccccc23)C1c1ccc([N+](=O)[O-])cc1 (centres undefined),12.27%,25.9%,-87.41%,–
C=C1CN(Cc2ccccc2)c2c(C#N)c(-c3ccccc3)c(C#N)c(=N)n21,17.58%,2.82%,-53.83%,–
CN(C)c1nc(Cl)c(C#N)c(-c2ccccc2)c1C#N,5.58%,3.09%,-9.38%,–
C#CCN(C)Cc1cc2cc(OCCCC3CCN(Cc4ccc(OC)c5ncccc45)CC3)ccc2n1C,-9.53%,0.97%,-73.89%,–
C1CNCCNCCNCCNC1,5.58%,4.25%,-3.46%,–

SMILES,Inhibition [1],Inhibition [2],Inhibition [3],Inhibition ([1]; 32 ug/mL)
O=C1SC(SCc2ccccc2)=NC1=Cc1ccc2c(c1)OCO2,-9.46%,1.96%,-6.24%,–
COc1ccc(-c2cc(-c3cc4ccc(OC)cc4nc3Cl)cc(=O)[nH]2)cc1,4.32%,-0.61%,-66.65%,–
COc1ccccc1C1C(C#N)=C(N)Oc2c1ccc1ccccc21 (centres undefined),8.71%,1.78%,-34.5%,–
N#CC1=C(N)Oc2c(ccc3ccccc23)C1c1ccccc1 (centres undefined),10.23%,1.97%,-37.74%,–
Cc1ccc(C2c3c(nc4c(c3N)CCCC4)Oc3ccc4ccccc4c32)cc1 (centres undefined),2.87%,1.23%,2.32%,–
Cc1ccc(CNNC(=O)c2cc3ccccc3n2C)cc1,-14.45%,1.69%,-0.2%,–
COc1ccc2cc(C3C4=C(CC(C)(C)CC4=O)Oc4nc5c(c(N)c43)CCCC5)c(Cl)nc2c1 (centres undefined),5.45%,7.25%,-9.09%,–
CCC(CC)NNC(=O)c1c[nH]c2ccccc12.Cl,14.64%,1.1%,4.78%,–
O=C(Cc1ccccc1)N/N=C/c1c[nH]c2ccccc12,20.21%,3.09%,-2.34%,–
CC1=C(C(=O)N2[C@@H]3C[C@H]4CCC3(CS2(=O)=O)C4(C)C)C(c2ccccc2)C(C#N)=C(N)O1 (some centres undefined),14.51%,3.41%,-6.44%,–
C#CCN(C)c1nc(NCC2CCN(Cc3ccccc3)CC2)c(C#N)c(-c2ccccc2)c1C#N.Cl,9.81%,-0.67%,16.69%,–
CCCC(=O)NCc1c(-c2ccc(Cl)cc2)nc2ccccn12,-10.71%,1.27%,-9.45%,–
COc1ccc(C2c3ccc4ccccc4c3Oc3nc4c(c(N)c32)CCCC4)c(OC)c1 (centres undefined),4.09%,0.01%,-0.17%,–
CC(=O)Oc1cccc(C=C2N=C(c3ccccc3)OC2=O)c1,1.18%,2.1%,-5.65%,–
Cc1ccccc1-c1c(C=N)c(N)nc2c1S(=O)(=O)OC2(C)C,10.81%,-0.01%,-3.14%,–
COc1[nH]c(=O)ccc1C#N,19.79%,7.91%,-56.43%,–
CCC(Cc1ccccc1)NNC(=O)c1cc2ccccc2[nH]1 (centres undefined),-8.95%,1.13%,-1.62%,–
N#Cc1cc(C#N)c(N2CCCCC2)nc1Cl,12.8%,0.28%,-0.7%,–
COc1ccc(-c2cc(-c3cc4c(OC)ccc(OC)c4nc3Cl)cc(=O)[nH]2)cc1,5.89%,0.7%,-87.69%,–
C#CCN(C)c1cc(C)nc(C)n1,18.17%,5.55%,-42.1%,–
CCOC(=O)c1cc2cc(OC)ccc2n1C,-11.12%,0.11%,-3.08%,–
COc1ccc(-c2cc(-c3cc4ccccc4nc3Cl)cc(=O)[nH]2)cc1,10.14%,-0.7%,-53.36%,–
COc1cc(C2c3ccc4ccccc4c3Oc3nc4c(c(N)c32)CCCC4)ccc1O.Cl (centres undefined),-2.62%,-0.98%,-5.33%,–
Cc1[nH]c2ccc(OCc3ccccc3)cc2c1C(=O)NN,5.83%,1.23%,-5.65%,–
